SW480 rerep – inducers of DNA re-replication in SW480 colon cancer cells. SW480 DNA re-replication, Hoechst DNA content imaging, 48 h. actives 1.8% (n = 340,000). AID 624297. Potency, µM (series often up to 46.1 µM), usual class: activators; note: nearly all actives have a fitted effect of over 55% in size
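Treated cells incubate 48 hr (37 C, 5% CO2), are stained 40 min with Hoechst, and nuclear fluorescence is enumerated; a rise in nuclei with high DNA signal marks re-replication.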
HT1080-NT tox – kills 2HG-producing HT-1080-NT fibrosarcoma cells. actives 1.6% (n = 360,000). AID 686970. Potency, µM (highest dose often 46.1 µM), actives largely listed as cytotoxic. HT-1080-NT fibrosarcoma viability, CellTiter-Glo ATP luminescence, 48 h;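 note: NT is the 2HG producing partner of a matched IDH1 knockdown line; nearly all actives have a fitted effect of over 55% in size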
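Toxicity toward the 2HG-producing NT line was scored as %Activity, normalised to DMSO and no-cell wells, from CellTiter-Glo luminescence after 48 hours' treatment.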
KB-V1 MDR tox – kills drug-selected multidrug resistant KB-V1 cells. actives 3.4% (n = 400,000). AID 1347076. Potency, µM (series often up to 46.1 µM), usual class: cytotoxic. KB-V1 MDR cells viability, CellTiter-Glo, 72 h; note: nearly all actives have a fitted effect of over 60% in size
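Cytotoxicity via CellTiter-Glo luminescence after 72 h compound exposure at 37 degrees C. Cells: drug-selected KB-V1 line, DMEM phenol-red free plus 10% FBS. Compounds tested at multiple concentrations; normalized data fitted to concentration-effect curves.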
MCF10A rerep – inducers of DNA re-replication in MCF 10A breast cells; MCF 10A DNA re-replication, Hoechst nuclear intensity, 48 h; Potency, µM (titrated, usually from 46.1 µM), usual class: activators; actives 2.9% (n = 350,000); AID 624296; note: nearly all actives have a fitted effect of over 50% in size
HT1080 IDH1KD tx – toxicity to HT-1080 IDH1 knockdown cells (counter line); HT-1080 IDH1 knockdown viability, ATP luminescence, 48 h; Potency, µM (doses to about 46.1 µM), hits mostly cytotoxic; actives 2% (n = 360,000); AID 686971
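In this qHTS, HT-1080 cells depleted of IDH1 are exposed for 48 h at 37 °C to compound titrations. Toxicity is scored from CellTiter-Glo luminescence, with DMSO as full viability and medium alone as none.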
KB-3-1 cytotox – kills parental KB-3-1 adenocarcinoma cells; actives 1.4% (n = 400,000); KB-3-1 viability, CellTiter-Glo ATP luminescence, 72 h; AID 1347075; Potency, µM (top dose mostly 46.1 µM), usual class: cytotoxic; note: nearly all actives have a fitted effect of over 60% in size
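KB-3-1 parental drug-naive adenocarcinoma cells in DMEM/10% FBS, incubated 72 h at 37 C with pin-transferred compounds across a concentration series. Viability by CellTiter-Glo luminescence; concentration-response curves fitted after normalization.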
Numbers stand for hits; ! = a repeat was not active; [ ] = another dose, or the depositor's remark. Sampled rows, rich in hits. Any-hit rate of the full collection: about 7.9%. Calls come from the whole dose curve; as a rule, active = well fitted curve in the direction sought with a large enough effect; inconclusive = small, poorly fitted or top-dose-only effect, or another doubt; inactive = no such curve, though single readings can be large; an effect the other way counts as inactive or inconclusive.

For COc1cc(O)oc1C=Nc1ccc(C(=O)O)cc1 the results were SW480 rerep inactive, HT1080-NT tox inconclusive, KB-V1 MDR tox 23.1µM, MCF10A rerep inactive, HT1080 IDH1KD tx inconclusive and KB-3-1 cytotox inconclusive.
For CCOC(=O)c1ccc(NC(=O)CSc2ccc(-c3sc(C)nc3C)nn2)cc1 the results were KB-V1 MDR tox inactive and KB-3-1 cytotox inactive.
For CCc1ccc(-n2c(Cc3ccccc3)nnc2SCc2nc(-c3cccs3)no2)cc1 the results were KB-V1 MDR tox inconclusive and KB-3-1 cytotox inactive.
For Cc1cc2nn(-c3ccc(Cl)cc3)nc2cc1N the results were SW480 rerep 23.1µM, HT1080-NT tox inactive, KB-V1 MDR tox inactive, MCF10A rerep 20.6µM, HT1080 IDH1KD tx inactive and KB-3-1 cytotox inactive.
For COc1ccc(Cl)cc1NC(=O)CN(C)CC(=O)Nc1cc(OC)c(OC)c(OC)c1 the results were SW480 rerep inconclusive, HT1080-NT tox 12µM, KB-V1 MDR tox inactive, MCF10A rerep inconclusive, HT1080 IDH1KD tx 8.2µM and KB-3-1 cytotox 4.6µM.
Screening CN(C)/C=C/C(=O)c1ccc(-n2cccc2)cc1 returned SW480 rerep inactive, HT1080-NT tox inactive, KB-V1 MDR tox inconclusive, MCF10A rerep inconclusive, HT1080 IDH1KD tx inactive and KB-3-1 cytotox inactive.
For COc1ccccc1-c1ccc2c(c1)C(C)(Cc1ccc(Cl)c(Cl)c1)C(=O)N2 (stereo not given) the results were HT1080-NT tox inconclusive, KB-V1 MDR tox inactive, HT1080 IDH1KD tx 23µM and KB-3-1 cytotox inactive.
CCN1CCCc2cc(CN(CCN3CCOCC3)C(=O)Nc3ccc(C)c(C)c3)ccc21 was read as SW480 rerep inactive, HT1080-NT tox inactive, KB-V1 MDR tox 21µM, MCF10A rerep inconclusive, HT1080 IDH1KD tx inactive and KB-3-1 cytotox inactive.
For COc1ccc(Br)c(Cn2c(C)c(C(=O)NCc3ccccc3C(F)(F)F)sc2=O)c1 the results were HT1080-NT tox inactive, KB-V1 MDR tox inconclusive, HT1080 IDH1KD tx inactive and KB-3-1 cytotox inactive.
For Clc1ccc(OCCN2CCN(c3ncnc4sccc34)CC2)cc1 the results were SW480 rerep inactive, HT1080-NT tox inactive, KB-V1 MDR tox 2.9µM, MCF10A rerep inactive, HT1080 IDH1KD tx 23µM and KB-3-1 cytotox inconclusive.
For COc1ccc(C)cc1NC(=O)c1nnn(-c2c(C)cccc2C)c1C the results were KB-V1 MDR tox inactive and KB-3-1 cytotox inactive.
Screening CCC(=O)N1Cc2cc(C(=O)NCC(F)(F)F)nc(-c3cccc(-c4cncnc4)c3)c2[C@H]1CCO returned HT1080-NT tox inactive, KB-V1 MDR tox inactive, HT1080 IDH1KD tx inactive and KB-3-1 cytotox inactive.
Screening O=C(CCl)N(c1ccccc1)c1ccccc1 returned SW480 rerep inactive, HT1080-NT tox 6.5µM, KB-V1 MDR tox inconclusive, MCF10A rerep inconclusive, HT1080 IDH1KD tx 5.2µM and KB-3-1 cytotox inconclusive.
`C/C(=N\NC(=O)c1ccccc1O)c1c(O)cc(C)oc1=O` gave SW480 rerep 5.8µM, HT1080-NT tox inconclusive, KB-V1 MDR tox inconclusive, MCF10A rerep inconclusive, HT1080 IDH1KD tx 10µM and KB-3-1 cytotox inactive.
`O=C(Nc1ccc(C(=O)NC2CCCCC2)cc1)c1cccnc1` gave SW480 rerep inactive, HT1080-NT tox inconclusive, KB-V1 MDR tox inactive, MCF10A rerep inactive, HT1080 IDH1KD tx 18.4µM and KB-3-1 cytotox inactive.
`COc1cc(-c2cc3nc(NCc4cccs4)ccn3n2)cc(OC)c1OC` gave HT1080-NT tox inconclusive, KB-V1 MDR tox inconclusive, HT1080 IDH1KD tx inconclusive and KB-3-1 cytotox inactive.
For COc1ccc(C(=O)N2CCC(c3c[nH]c4ccccc34)(c3c[nH]c4ccccc34)CC2)cc1 the results were KB-V1 MDR tox inactive and KB-3-1 cytotox inactive.
For O=C(N/C(=C/c1cccc(Br)c1)C(=O)N1CCOCC1)c1ccco1 the results were HT1080-NT tox inactive, KB-V1 MDR tox inactive, HT1080 IDH1KD tx inactive and KB-3-1 cytotox inactive.
For Cc1ccc(N(C)S(=O)(=O)c2ccc3[nH]c(=O)ccc3c2)cc1 the results were KB-V1 MDR tox inactive and KB-3-1 cytotox inactive.
For COc1cccc(-c2ccc3ncnc(NCc4ccc5c(c4)OCO5)c3c2)c1 the results were SW480 rerep inactive[9.22 µM], KB-V1 MDR tox inactive, MCF10A rerep 16.4µM and KB-3-1 cytotox inactive.
`CCn1nc(C)cc1-c1nnc(Sc2ncc([N+](=O)[O-])s2)n1C` gave SW480 rerep inactive, HT1080-NT tox 10.3µM, KB-V1 MDR tox inactive, MCF10A rerep inactive, HT1080 IDH1KD tx 20.6µM and KB-3-1 cytotox inconclusive.
Screening CCc1ccc(NC(=O)c2ccc3c(=O)n4c(nc3c2)CCCCC4)cc1 returned SW480 rerep inactive, HT1080-NT tox inactive, KB-V1 MDR tox inactive, MCF10A rerep inactive, HT1080 IDH1KD tx inactive and KB-3-1 cytotox inconclusive.
For COc1ccc(-c2noc(CCCC(=O)N3CCN(c4cc(C)ccc4C)CC3)n2)cc1 the results were SW480 rerep inactive, HT1080-NT tox inactive, KB-V1 MDR tox inactive, MCF10A rerep 13µM, HT1080 IDH1KD tx inactive and KB-3-1 cytotox inactive.
`COc1cc(C(=O)NC(=S)Nc2nc(-c3ccc(F)cc3)cs2)cc(OC)c1OC` gave SW480 rerep inactive, HT1080-NT tox inactive, KB-V1 MDR tox inactive, MCF10A rerep inactive, HT1080 IDH1KD tx inactive and KB-3-1 cytotox inconclusive.
Screening Cc1ccc(NC(=O)CSc2nc3ccccc3nc2N2CCOCC2)cc1 returned SW480 rerep inconclusive, HT1080-NT tox inconclusive, KB-V1 MDR tox 18.4µM!, MCF10A rerep inactive, HT1080 IDH1KD tx inactive and KB-3-1 cytotox inactive.
For CCCN(C(=O)/C=C/c1ccc(S(=O)(=O)N(CC)CC)cc1)C1CCS(=O)(=O)C1 (stereo not given) the results were SW480 rerep inactive, HT1080-NT tox inactive, KB-V1 MDR tox 23µM, MCF10A rerep inactive, HT1080 IDH1KD tx inactive and KB-3-1 cytotox inactive.
For Cc1ccc(Sc2ccc(N3CCCC(C(=O)Nc4ccc(Br)cc4)C3)nn2)cc1 (stereo not given) the results were KB-V1 MDR tox inactive and KB-3-1 cytotox inactive.
`Cn1c(SCC(=O)c2ccc3c(c2)NC(=O)CO3)nc2ccccc21` gave SW480 rerep inactive, HT1080-NT tox inactive, KB-V1 MDR tox inconclusive, MCF10A rerep inactive, HT1080 IDH1KD tx inactive and KB-3-1 cytotox inactive.
O=C(/C=C/c1ccc(Br)cc1)c1ccc(NC2=NCCCS2)cc1 was read as SW480 rerep 4.6µM, HT1080-NT tox inconclusive, KB-V1 MDR tox inactive, MCF10A rerep 5.2µM, HT1080 IDH1KD tx inconclusive and KB-3-1 cytotox 21µM.
`Fc1ccc(CN2CCN(C(=S)NCCc3ccccc3)CC2)c(Cl)c1` gave SW480 rerep inactive, HT1080-NT tox inactive, KB-V1 MDR tox 21µM, MCF10A rerep inactive, HT1080 IDH1KD tx inactive and KB-3-1 cytotox inconclusive.

Bioassay records: PubChem BioAssay, National Center for Advancing Translational Sciences (NCATS)
